Only a selection was taken, and the strongest signals are over-represented in it overall.
Experiments:
Assay in all cases: glycan array binding signal (z-score within array); higher = stronger binding
Conditions in all cases: glycan notation: IUPAC condensed, linker removed
[1] = test system: Man(a1-3)[Man(a1-6)]Man(b1-4)GlcNAc(b1-4)[Fuc(a1-6)]GlcNAc
Outline: (§1)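 Negative Z-scores can be read as non-binding. The Z-score is calculated within each array and then averaged across arrays of one protein sequence at different concentrations or buffers and across linkers. Arrays, 3228 in all, were curated from the Consortium for Functional Glycomics database and kept only where the protein sequence was available.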

[2] = test system: Man(b1-4)GlcNAc
Outline: as §1

[3] = test system: MurNAc(b1-4)GlcNAc
Outline: as §1

[4] = test system: Neu5Ac(a2-3)Gal(b1-3)GlcNAc(b1-2)Man(a1-3)[GlcNAc(b1-4)][Neu5Ac(a2-3)Gal(b1-3)GlcNAc(b1-2)Man(a1-6)]Man(b1-4)GlcNAc(b1-4)GlcNAc
Outline: as §1

[5] = test system: Neu5Ac(a2-3)Gal(b1-3)GlcNAc(b1-6)GalNAc
Outline: as §1

[6] = test system: Neu5Ac(a2-3)Gal(b1-4)GlcNAc(b1-2)Man
Outline: as §1

[7] = test system: Neu5Ac(a2-3)Gal(b1-3)GalNAc(b1-4)[Neu5Ac(a2-3)]Gal(b1-4)Glc
Outline: as §1

[8] = test system: Neu5Ac(a2-3)Gal(b1-3)GalNAc(b1-4)[Neu5Ac(a2-8)Neu5Ac(a2-3)]Gal(b1-4)Glc
Outline: as §1

[9] = test system: Neu5Ac(a2-3)Gal(b1-3)GlcNAc(b1-4)Gal(b1-4)Glc
Outline: as §1

[10] = test system: Neu5Ac(a2-3)Gal(b1-4)GlcNAc(b1-2)Man(a1-3)[GlcNAc(b1-4)][Neu5Ac(a2-3)Gal(b1-4)GlcNAc(b1-2)Man(a1-6)]Man(b1-4)GlcNAc(b1-4)GlcNAc
Outline: as §1

[11] = test system: Neu5Ac(a2-3)Gal(b1-4)GlcNAc(b1-2)Man(a1-3)[Neu5Ac(a2-6)Gal(b1-4)GlcNAc(b1-2)Man(a1-6)]Man(b1-4)GlcNAc(b1-4)GlcNAc
Outline: as §1

[12] = test system: Man(a1-3)[Man(a1-6)]Man(a1-6)[Man(a1-2)Man(a1-3)]Man(b1-4)GlcNAc(b1-4)GlcNAc
Outline: as §1

[13] = test system: Neu5Ac(a2-3)Gal(b1-3)GlcNAc(b1-3)Gal(b1-3)GlcNAc
Outline: as §1

[14] = test system: Neu5Ac(a2-3)Gal(b1-4)GlcNAc(b1-2)Man(a1-3)[Neu5Ac(a2-3)Gal(b1-4)GlcNAc(b1-2)Man(a1-6)]Man(b1-4)GlcNAc(b1-4)[Fuc(a1-6)]GlcNAc
Outline: as §1

[15] = test system: Neu5Ac(a2-3)Gal(b1-3)[Neu5Ac(a2-6)]GalNAc
Outline: as §1

[16] = test system: Neu5Ac(a2-3)Gal(b1-3)GlcNAc(b1-3)Gal(b1-4)GlcNAc
Outline: as §1

[17] = test system: Neu5Ac(a2-3)Gal(b1-3)GalNAc
Outline: as §1

[18] = test system: Neu5Ac(a2-3)Gal(b1-3)GlcNAc6S
Outline: as §1

[19] = test system: Man(a1-3)[Man(a1-6)]Man
Outline: as §1

[20] = test system: Neu5Ac(a2-3)Gal(b1-3)[Fuc(a1-4)]GlcNAc
Outline: as §1

Substance: Epa22
- glycan array binding signal (z-score) [1]: -0.324

Substance: LcI (Legionella pneumophila)
- glycan array binding signal (z-score) [2]: 0.079
- glycan array binding signal (z-score) [3]: 0.332
- glycan array binding signal (z-score) [4]: -0.429
- glycan array binding signal (z-score) [5]: 3.77
- glycan array binding signal (z-score) [6]: 2.16

Substance: AgI/II Vhelical-GFP (Streptococcus mutans)
- glycan array binding signal (z-score) [7]: 0.244
- glycan array binding signal (z-score) [8]: -0.256
- glycan array binding signal (z-score) [4]: 1.2
- glycan array binding signal (z-score) [9]: -0.297
- glycan array binding signal (z-score) [10]: 0.396
- glycan array binding signal (z-score) [11]: -0.182

Substance: AgI/IIC123-GFP (Streptococcus mutans)
- glycan array binding signal (z-score) [12]: -0.159
- glycan array binding signal (z-score) [4]: -0.265
- glycan array binding signal (z-score) [13]: -0.456
- glycan array binding signal (z-score) [14]: -0.442

Substance: MIC3-MAR1b (Eimeria tenella), B6VCV4
- glycan array binding signal (z-score) [15]: -0.355

Substance: BambL (Burhholderia ambifaria), Q0B4G1
- glycan array binding signal (z-score) [16]: -0.316

Substance: GspB (Streptococcus gordonii), Q939N5
- glycan array binding signal (z-score) [17]: 4.52
- glycan array binding signal (z-score) [18]: -0.2
- glycan array binding signal (z-score) [15]: 3.61

Substance: Wza (Escherichia coli), P0A930
- glycan array binding signal (z-score) [12]: 0.776
- glycan array binding signal (z-score) [19]: 1.81

Substance: SiiE (Salmonella typhimurium), A0A0H3NVH0
- glycan array binding signal (z-score) [16]: -0.888

Substance: Actinohivin (Actinomycete K97)
- glycan array binding signal (z-score) [18]: -0.191
- glycan array binding signal (z-score) [20]: -0.196

Source: the supplement of paper PMC8728848
